Inconclusive results are not listed. Unmarked numbers belong to inactive results. Calls of active or inactive are those of the source. The call rests on the fitted dose curve.
On the % scale 0 is the no-effect control and ±100 the full control effect.

Chain of D(2) dopamine receptor (Homo sapiens) (P14416 whole entry, looked up): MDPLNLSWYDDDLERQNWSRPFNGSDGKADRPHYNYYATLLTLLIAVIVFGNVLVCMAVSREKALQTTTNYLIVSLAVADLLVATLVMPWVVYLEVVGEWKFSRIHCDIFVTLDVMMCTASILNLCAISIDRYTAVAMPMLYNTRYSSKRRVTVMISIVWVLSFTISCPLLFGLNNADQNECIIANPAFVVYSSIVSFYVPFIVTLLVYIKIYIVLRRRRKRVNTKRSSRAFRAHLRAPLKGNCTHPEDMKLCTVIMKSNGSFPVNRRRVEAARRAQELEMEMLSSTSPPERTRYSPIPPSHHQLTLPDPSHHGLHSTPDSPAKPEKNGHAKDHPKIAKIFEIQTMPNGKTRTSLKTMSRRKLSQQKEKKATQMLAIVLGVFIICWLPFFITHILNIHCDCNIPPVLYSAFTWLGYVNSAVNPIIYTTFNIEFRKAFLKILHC

This test concerns the target D(2) dopamine receptor (Homo sapiens) (UniProt P14416). Briefly: Dopamine D2 receptor (DRD2) small molecule agonists, cell-based qHTS assay (AID 1963594). Further: nearly all actives have a fitted effect of over 35% in size. The conditions noted are these: HEK293-DRD2 cAMP HTRF, agonist mode, 30 min; series mostly up to 92.4 µM; activation: at the top concentration. The source says: National Center for Advancing Translational Sciences [NCATS]
Division of Preclinical Innovation [DPI]
U.S. Environmental Protection Agency [EPA]
National Institutes of Environmental Health Sciences [NIEHS]
National Toxicology Program [NTP]
U.S. Food and Drug Administration [FDA]
DRD2 is the D2 subtype of the dopamine receptor, which is coupled to Gi subtype of G protein-coupled receptor. This G protein-coupled receptor inhibits adenylyl cyclase activity. The DRD2-HEK293 cell line stably expressing D2 dopamine receptor can be used for screening agonists and antagonists of interactions between D2 and its ligands. The Hek293-DRD2 cAMP assay is based on HTRF technology. It measures changes of cAMP accumulation in response to Gi coupled GPCR activation or inhibition.
Tox21 Assay Protocol Summary:
DRD2-Hek293 cells were dispensed at 600 cells/3uL/well in 1536-well white plates using a Multidrop Dispenser. After the assay plates were incubated at a 37 C/5% CO2 incubator for 24 h, 1 uL of Ro20-1724 at final concentration of 0.1 mM was transferred to the assay plate by a Flying Reagent Dispenser. Following Ro20-1724 addition, 23 nL of compound dissolved in DMSO, positive controls or DMSO only was added to the assay plates via Wako pintool station. The assay plates were incubated at room temperature for 10 min. Next, 1 uL of NKH477 at 200nM was added into the plates. After the assay plates were incubated at room temperature for an additional 30 min, 2.5 ul/well of cAMP-d2 and 2.5 ul/well of anti-cAMP-cryptate were added respectively into the assay plates using a Flying Reagent Dispenser. The plates were incubated at room temperature for 1 h. The fluorescence intensity in the plates was measured at 340 nm excitation and 665 & 620 nm emission by an Envision plate reader.
Take `O=S(=O)(O)CC(O)CCl` (stereo not given): the “activation” value is 3.69%.

As to `CN(C)c1cc(NC(=O)CNC(C)(C)C)c(O)c2c1C[C@H]1C[C@H]3[C@H](N(C)C)C(=O)C(C(N)=O)=C(O)[C@@]3(O)C(=O)C1=C2O`, the “activation” value is 14.6% [at 42.5 µM].

Regarding `CC1CC(=O)CC(C)(C)C1` (stereo not given), the “activation” value is 0.277%.

With `Cl/C(=C\n1cncn1)c1ccc(Cl)cc1Cl`, the “activation” value was -3.34% [at 42.5 µM].

Take `CC(=O)/C=C/C1C(C)=CCC(C)C1(C)C` (stereo not given): the “activation” value is 1.35%.

On to `O=C[O][Al]([O]C=O)[O]C=O`, for which the “activation” value is -0.32%.

As for `COc1nc(N)nc2nc[nH]c12`, the “activation” value is -0.762%.

On to `CC/C=C\CCO`, for which the “activation” value was -0.0216%.

Turning to `CC(C)CC(O)Cc1ccccc1` (stereo not given), the “activation” value is 8.29%.

Consider `NC(=O)c1ccccc1Cl`, for which the “activation” value is 0.675%.

For `CCOC(=O)c1ccc(C)cc1`, the “activation” value was 1.98%.

On to `CC1(C)Oc2ccc(C#N)cc2[C@@H](N2CCCC2=O)[C@@H]1O`, for which the “activation” value is -0.198% [at 42.5 µM].

On to `CCC(COC(=O)CCS)(COC(=O)CCS)COC(=O)CCS`, for which the “activation” value was -1.91%.

Regarding `C=C1[C@H]2CC[C@@H]3[C@H]2C(C)(C)CCC[C@]13C`, the “activation” value was -3.96%.

With `C#CC(O)CCC` (stereo not given), the “activation” value was -2.47%.

For `O=C(/C=C/c1ccccc1)OCc1ccccc1`, the Potency entry was “inactive”.

For the compound `CCCCCCOC(=O)CC`, the “activation” value was -0.718%.

On to `CO[Si](CCCCl)(OC)OC`, for which the “activation” value is 0.564%.

In the case of `CCCSSCCC`, the “activation” value is -3.09%.

As to `CC(C)NC(=O)c1ccccc1N`, the “activation” value was -0.446%.

As for `NC(=O)CCCCC(N)=O`, the “activation” value is 1.07%.

`COc1cc(C(=S)N2CCOCC2)ccc1O`: the “activation” value was 15% [at 42.5 µM].

As to `CCCOCCO`, the Potency entry is “inactive”.

In the case of `Cc1cn([C@H]2C[C@H](F)[C@@H](CO)O2)c(=O)[nH]c1=O`, the “activation” value was 2.56% [at 42.5 µM].

On to `OCC(CO)N[C@H]1C[C@](O)(CO)[C@@H](O)[C@H](O)[C@H]1O`, for which the “activation” value is -22.9% [at 42.5 µM].

Turning to `CCC/C=C/CO`, the “activation” value was -1.61%.

Consider `O=c1oc2c(O)c(O)cc3c(=O)oc4c(O)c(O)cc1c4c23`, for which the activation is 15.6% [at 19 µM].

With `CCCCCCOCCOCCO`, the Potency result was “inactive”.

On to `COc1cc(S(N)(=O)=O)cc(C(=O)O)c1OC`, for which the “activation” value is -0.0372% [at 42.5 µM].

As to `CNC1(C)C2CCC(C2)C1(C)C` (stereo not given), the “activation” value was 0.0341% [at 42.5 µM].

Turning to `O=C(c1ccc(Cl)cc1)c1ccc(Cl)cc1`, the “activation” value is 2.22%.

In the case of `CC(C)c1ccc(S(=O)(=O)O)cc1`, the Potency entry is “inactive”.

In the case of `Cc1cccc(Nc2ccccc2C(=O)O)c1C`, the “activation” value is -0.25%.

With `Cc1cc(OCCOCC[N+](C)(C)Cc2ccccc2)ccc1C(C)(C)CC(C)(C)C`, the “activation” value is -40.3% [at 42.5 µM].

For the compound `O=P(O)(OCc1ccccc1)OCc1ccccc1`, the “activation” value was 0.262%.

`c1ccc(CNCc2ccccc2)cc1`: the “activation” value was -8.83%.

On to `COc1ccc(-c2coc3cc(O)cc(O)c3c2=O)cc1`, for which the Potency entry is “inactive”.

On to `CCCCC1CCC(=O)O1` (stereo not given), for which the “activation” value was 1.69%.

Regarding `NCCNCCNCCN`, the Potency entry was “inactive”.

For `c1ccc(CCCc2ccncc2)cc1`, the “activation” value is -3.45%.

The values are drawn from PubChem BioAssay (Tox21).
